Screening data deposited in PubChem by National Center for Advancing Translational Sciences (NCATS).
ELG1 genotox: genotoxicity induction in ELG1-luciferase HEK293T cells. HEK293T ELG1-luciferase reporter, luminescence, 16 h. Potency, µM (titrated, usually from 46 µM), actives largely listed as activators. actives 1.3% (n = 330,000). AID 504466; note: nearly all actives have a fitted effect of over 60% in size
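DMSO vehicle served as control against compound-treated ELG1-luciferase HEK293T cells; exposure lasted 16 hr at 37 °C and 5% CO2, followed by ONE-Glo luminescence detection after 30 min.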
FLuc counter: inhibits or activates purified firefly luciferase, miR-21 counter-screen | Potency, µM (top dose mostly 57.5 µM), most hits filed as inhibitors | P08659 | purified FLuc, Km substrates, luminescence inhibition | AID 588342 | actives 6.9% (n = 360,000); note: nearly all actives have a fitted effect of over 55% in size
Target sequence (P08659 whole entry, looked up): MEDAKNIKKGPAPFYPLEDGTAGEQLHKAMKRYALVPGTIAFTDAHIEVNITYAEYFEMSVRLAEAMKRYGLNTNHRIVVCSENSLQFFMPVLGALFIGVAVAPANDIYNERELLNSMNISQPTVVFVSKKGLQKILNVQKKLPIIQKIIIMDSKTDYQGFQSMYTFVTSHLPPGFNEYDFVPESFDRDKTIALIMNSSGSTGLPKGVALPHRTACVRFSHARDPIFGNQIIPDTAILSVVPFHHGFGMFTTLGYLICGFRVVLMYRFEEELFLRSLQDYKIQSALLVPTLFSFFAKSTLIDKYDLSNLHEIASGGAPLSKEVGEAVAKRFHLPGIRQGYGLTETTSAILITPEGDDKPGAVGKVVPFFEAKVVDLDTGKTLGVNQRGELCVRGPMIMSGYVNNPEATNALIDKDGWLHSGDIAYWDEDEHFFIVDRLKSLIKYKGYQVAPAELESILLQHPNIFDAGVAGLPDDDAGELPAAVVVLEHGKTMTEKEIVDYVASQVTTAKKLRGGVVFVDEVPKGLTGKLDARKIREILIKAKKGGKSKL
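Biochemical qHTS of compounds, final roughly 60 µM downward over six points, against 10 nM purified firefly luciferase using Km concentrations of substrates (10 uM D-luciferin, 10 uM ATP) in Tris acetate pH 7.5 buffer; luminescence output.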
SMN2 splice enh: enhancers of SMN2 splice variant expression. HEK293 SMN2-luciferase splicing reporter, luminescence, 30-36 h. Potency, µM (highest dose often 46.1 µM), most hits filed as activators. actives 2.8% (n = 210,000). AID 1458; note: nearly all actives have a fitted effect of over 55% in size
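HEK293 cells carry an SMN2 minigene-luciferase reporter in which exon 7 inclusion puts luciferase in frame. Cells were seeded at 2000 cells/well, attached for 10-12 hours, then exposed to compounds for 30-36 hours at 37C before ONE-Glo luminescence.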
NPC1 prom act: activators of NPC1 promoter | Huh7 NPC1 promoter luciferase reporter, 24 h | Potency, µM (top dose mostly 9.22 µM), most hits filed as activators | actives 2.4% (n = 320,000) | AID 485313; note: nearly all actives have a fitted effect of over 60% in size
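Cells: Huh7 expressing luciferase under the NPC1 promoter, 1500/well. Seeded 2 h, compound added, incubated 24 h at 37 °C. Luciferase reagent, 10 min ambient, then luminescence.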
Rab9 promoter act: activators of Rab9 promoter | actives 2.8% (n = 320,000) | Huh7 Rab9 promoter-luciferase reporter, luminescence, 24 h | Potency, µM (highest dose often 9.22 µM), most hits filed as activators; note: nearly all actives have a fitted effect of over 60% in size
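Measured in stably transfected Huh7 cells bearing a Rab9 promoter–luciferase construct: 24 h compound treatment at 37 °C, followed by luminescence detection.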
p53 reactivation: re-activators of mutant p53; Potency, µM (doses to about 92.2 µM), actives largely listed as activators; H1299 p53-A138V BP100-luciferase reporter, luminescence, 24 h; actives 0.063% (n = 320,000); note: nearly all actives have a fitted effect of over 45% in size
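H1299 (p53-null), stable ts p53-A138V + BP100-Luc; 1000 cells/well, Opti-MEM/10% FBS; cpd 4 pt, 1:5; 24 h, 37 deg C, 5% CO2; detection reagent 10 min RT; luminescence.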
Large screens that a line does not name were inactive. An excerpt weighted towards active compounds, which were near 7.3% of everything screened. Calls come from the whole dose curve; as a rule, active = well fitted curve in the direction sought with a large enough effect; inconclusive = small, poorly fitted or top-dose-only effect, or another doubt; inactive = no such curve, though single readings can be large; an effect the other way counts as inactive or inconclusive.

COC(=O)c1sc(NC(=O)c2oc3ccccc3c2C)nc1C	ELG1 genotox 2.3µM, FLuc counter inconclusive, SMN2 splice enh 7.1µM, NPC1 prom act inconclusive, Rab9 promoter act inconclusive
Cc1ccc2c(c1)nc(SCC(O)c1ccc(Br)cc1)n2C (centres undefined)	none (no result: ELG1 genotox, NPC1 prom act, Rab9 promoter act, p53 reactivation)
CCOc1ccc2nc(SCC(=O)NCc3ccc4c(c3)OCO4)[nH]c2c1	none
Cc1ccccc1SCCNC(=O)c1ccccc1Br	FLuc counter 23.9µM, Rab9 promoter act inconclusive
Cc1cc(C(=O)NC2Cc3ccccc3C2)c(C)o1	ELG1 genotox inconclusive, FLuc counter 21µM, NPC1 prom act 2.5µM, Rab9 promoter act 3.2µM, p53 reactivation inconclusive (no result: SMN2 splice enh)
CCc1ccc(C(=O)c2c(N)c(-c3nc(-c4ccc5c(c4)OCO5)cs3)c3ccccn23)cc1	none (no result: ELG1 genotox, NPC1 prom act, Rab9 promoter act, p53 reactivation)
N#C/C(=N/Nc1ccccc1F)C(=N)N1CCOCC1	none
COc1ccc(Nc2cc(C)c3ccc(O)cc3n2)cc1	FLuc counter 24µM, p53 reactivation inconclusive (no result: SMN2 splice enh)
O=C(CSc1nnc(Nc2ccccc2F)s1)NC1CC1	FLuc counter inconclusive, p53 reactivation inconclusive (no result: SMN2 splice enh)
FC(F)(F)c1cc(NC(=S)Nc2ccc3ccccc3c2)cc(C(F)(F)F)c1	none (no result: ELG1 genotox, FLuc counter, NPC1 prom act, Rab9 promoter act, p53 reactivation)
O=C(COc1ccccc1F)Nc1ccc2nc(SCC(=O)N3CCc4ccccc43)sc2c1	none (no result: ELG1 genotox, SMN2 splice enh, NPC1 prom act, Rab9 promoter act, p53 reactivation)
O=C(Nc1sc2c(c1C(=O)O)CCC2)c1ccccc1Cl	FLuc counter inconclusive (no result: SMN2 splice enh)
O=C(CSc1nnc(NC(=O)c2ccccc2F)s1)NC1CCCC1	FLuc counter 11µM, NPC1 prom act inconclusive, Rab9 promoter act 3.2µM, p53 reactivation inconclusive (no result: SMN2 splice enh)
Nc1ccc(S(=O)(=O)O)cn1	none
Cc1ccc(-c2cc(C(=O)NCc3ccccn3)c3ccccc3n2)cc1	FLuc counter 4.3µM, SMN2 splice enh inconclusive
O=C(Nc1ccc2c(c1)CCC2)c1cccc(F)c1	ELG1 genotox 8.2µM, FLuc counter 5.4µM, SMN2 splice enh 11µM, NPC1 prom act 3.2µM, Rab9 promoter act 1.4µM, p53 reactivation inconclusive
O=C(O)[C@@H]1[C@@H](C(=O)Nc2ncccn2)[C@@H]2C=C[C@@H]1O2	none (no result: ELG1 genotox, FLuc counter, NPC1 prom act, Rab9 promoter act, p53 reactivation)
CCCCN(C)C(=O)CN1C(=O)c2cccnc2Oc2ccc(Cl)cc21	none (no result: ELG1 genotox, SMN2 splice enh, NPC1 prom act, Rab9 promoter act, p53 reactivation)
Cc1ccnc(NC(=O)CCCc2ccccc2)c1	FLuc counter 24µM, SMN2 splice enh inconclusive, NPC1 prom act inconclusive, Rab9 promoter act inconclusive, p53 reactivation inconclusive
O=C(Nc1ccc(S(=O)(=O)N2CCCC2)cc1)c1ccc(OCC2CCCO2)cc1 (centres undefined)	none
O=C(NNc1ccccc1F)c1ccccc1	none (no result: SMN2 splice enh)
O=C(/C=C/c1ccc(-c2ccccc2[N+](=O)[O-])o1)c1ccco1	FLuc counter 19µM, Rab9 promoter act inconclusive
Cc1cccc(N2CCN(c3nc4ccc(C(=O)c5ccccc5)cc4n4cnnc34)CC2C)c1 (centres undefined)	none (no result: ELG1 genotox, SMN2 splice enh, NPC1 prom act, Rab9 promoter act, p53 reactivation)
Cc1ccccc1CNC(=O)C(C)N(c1ccccc1)S(C)(=O)=O (centres undefined)	none (no result: ELG1 genotox, NPC1 prom act, Rab9 promoter act, p53 reactivation)
COc1cc2c(cc1OC)C(COc1cc(C)cc(C)c1)N(C(=O)C(C)(C)C)CC2 (centres undefined)	none (no result: ELG1 genotox, SMN2 splice enh, NPC1 prom act, Rab9 promoter act, p53 reactivation)
Cc1cccc(C)c1Nc1nnc(SCC(=O)NCc2cccs2)s1	none
COc1ccccc1C(=O)Nc1ccccc1OCc1cc(=O)n2c(C)csc2n1	none (no result: ELG1 genotox, NPC1 prom act, Rab9 promoter act, p53 reactivation)
Fc1ccc(-c2cnc(-c3cccs3)o2)cc1	ELG1 genotox inconclusive, FLuc counter 6µM, NPC1 prom act 4µM, Rab9 promoter act 3.5µM
Cc1ccnc(NC(=O)CNC(=O)Cc2cccc3ccccc23)c1	ELG1 genotox 15µM, FLuc counter 24µM (no result: SMN2 splice enh)
NC(=O)C1CCN(C(=O)CSc2nc3ccccc3s2)CC1	none
COc1ccc(-c2cc(=NC(CC(C)C)C(=O)O)c3cc(C)ccc3o2)cc1 (centres undefined)	ELG1 genotox inconclusive, FLuc counter 0.849µM, SMN2 splice enh 11.2µM, NPC1 prom act inconclusive, p53 reactivation inconclusive
O=C(COc1ccc(OCc2ccccc2)cc1)NC1CCOC1=O (centres undefined)	FLuc counter 21µM
Clc1ccc(-n2ncc3c(NCCN4CCOCC4)ncnc32)cc1	ELG1 genotox 3.7µM, FLuc counter 6.7µM, p53 reactivation inconclusive
Cc1ccc(-n2cc(CN3CCNC(=O)CC3)c(-c3cccc(C)c3)n2)cc1	FLuc counter inconclusive (no result: SMN2 splice enh)
O=C(N/N=C/c1c[nH]c2ccccc12)c1ccn[nH]1	FLuc counter 21µM, Rab9 promoter act inconclusive
Cc1nnc(SC(C)C(=O)NCC2CCCO2)s1 (centres undefined)	none (no result: SMN2 splice enh)
COC(=O)C(=Cc1ccc(-c2ccsc2C(=O)OC)o1)C(=O)OC	FLuc counter 11µM, p53 reactivation inconclusive (no result: SMN2 splice enh)
COC(=O)c1c(NC(=O)c2nc3ccccc3s2)sc2c1CCN(C(C)=O)C2	FLuc counter inconclusive
Cc1cccc(NC(=O)c2cnn3c2NC(=C2CC2)C=C3C(F)F)n1	none (no result: ELG1 genotox, SMN2 splice enh, NPC1 prom act, Rab9 promoter act, p53 reactivation)
Cc1ccsc1C(=O)OC1CCOC1=O (centres undefined)	SMN2 splice enh 25µM
